# Screening results (PubChem BioAssay)
# Sm TGR block: blocks Schistosoma mansoni thioredoxin glutathione reductase; purified TGR, DTNB reduction, TNB absorbance 405 nm; actives 3% (n = 360,000); Potency, µM (series often up to 114 µM), for the others: at the top dose activity change, negative = inhibition, actives largely listed as inhibitors; Q962Y6; note: potency is the fitted concentration of half-maximal effect; % is set by controls: 0 for no effect and ±100 for the full control effect; nearly all actives have a fitted effect of over 60% in size
#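 Kinetic colorimetric format: TGR-catalysed, NADPH-driven DTNB reduction monitored via TNB absorbance. Enzyme dispensed at 20 nM; compound exposure 15 min at room temperature before reaction start.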
# Giardia FBPA inh: inhibitors of Giardia lamblia fructose-1,6-bisphosphate aldolase. AID 2451. Potency, µM (doses to about 59.6 µM), inactives show at the top dose activity, negative = inhibition, hits mostly inhibitors. actives 0.71% (n = 290,000). purified Giardia FBPA. A8B2U2; note: potency is the fitted concentration of half-maximal effect; % is set by controls: 0 for no effect and ±100 for the full control effect; nearly all actives have a fitted effect of over 55% in size
#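 40 nM FBPA preincubated 10 min at RT with compound (up to 57.5 uM final), then substrate plus GAPDH/TPI/NAD/arsenate coupling and diaphorase/resazurin added. Fluorescence read after 20 min at RT, 525/598 nm.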
# Cycloheximide cs: counter-screen for Shiga toxin inhibitors: cycloheximide protein synthesis inhibition; cell reporter, cycloheximide protein synthesis inhibition counterscreen; actives 12% (n = 300,000); max response, %; in the data active = max response mostly above about 13%, no sharp cut-off; inactive = mostly below about 14%; note: read at 38.3 µM for the half of the compounds with a filed dose; 0% is about no effect
# Shiga inhibitor: inhibitors of Shiga toxin in Vero cells | Vero cells, Shiga toxin protein synthesis inhibition reporter | inhibition, % at 38.7 µM | actives 9.2% (n = 290,000); in the data active = inhibition mostly above about 28%, no sharp cut-off; inactive = mostly below about 43%; note: 0% is about no effect
# LmPK inhibitor: inhibitors of Leishmania mexicana pyruvate kinase; purified LmPK, Kinase-Glo ATP luminescence, 1 h; Potency, µM (titrated, usually from 57.5 µM), for inactives: at the top dose activity change, negative = inhibition, most hits filed as inhibitors; actives 0.37% (n = 290,000); AID 1721; note: potency is the fitted concentration of half-maximal effect; % is set by controls: 0 for no effect and ±100 for the full control effect
# Target sequence (Q27686 whole entry, looked up): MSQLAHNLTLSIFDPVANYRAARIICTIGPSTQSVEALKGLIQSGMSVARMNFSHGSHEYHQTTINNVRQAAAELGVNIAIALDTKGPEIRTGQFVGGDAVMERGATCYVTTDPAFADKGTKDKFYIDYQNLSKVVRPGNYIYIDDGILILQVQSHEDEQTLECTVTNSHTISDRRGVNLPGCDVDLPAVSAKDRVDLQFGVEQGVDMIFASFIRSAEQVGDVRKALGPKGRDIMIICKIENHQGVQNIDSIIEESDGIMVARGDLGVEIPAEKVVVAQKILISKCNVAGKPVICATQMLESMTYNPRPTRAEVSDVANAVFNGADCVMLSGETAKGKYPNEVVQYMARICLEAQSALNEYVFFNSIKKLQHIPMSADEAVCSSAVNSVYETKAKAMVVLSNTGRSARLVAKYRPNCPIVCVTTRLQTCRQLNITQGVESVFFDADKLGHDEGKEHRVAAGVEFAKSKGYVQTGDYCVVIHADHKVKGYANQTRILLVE
#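 Purified LmPK (0.1 nM) converted ADP (0.1 mM) to ATP with PEP (0.5 mM) in imidazole buffer pH 7.2 with KCl and MgCl2, 1 h at room temperature. ATP was read by Kinase-Glo luminescence; data normalized to uninhibited and no-enzyme controls.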
# TbPYK inhibitor: blocks Trypanosoma brucei pyruvate kinase | actives 0.12% (n = 410,000) | Potency, µM (highest dose often 76.8 µM), without a hit: at the top dose activity, negative = inhibition, most hits filed as inhibitors | AID 624173 | TbPYK enzyme, Kinase-Glo Plus ATP luminescence, 45 min; note: potency is the fitted concentration of half-maximal effect; % is set by controls: 0 for no effect and ±100 for the full control effect; nearly all actives have a fitted effect of over 50% in size
#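 TbPYK + substrate in 50 mM TEA pH 7.2, 100 mM KCl, 10 mM MgCl2, 0.05% BSA, 0.01% Tween-20; cpd pinned; ADP 130 uM final; 45 min RT; Kinase-Glo Plus 10 min; luminescence endpoint.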
# The depositor's hits bear a star; ? = inconclusive; · = no result given; [ ] = dose if it differs, or a comment. This excerpt belongs to a sample that is enriched for hits. Unless noted, calls come from the whole dose curve; as a rule, active = well fitted curve in the direction sought with a large enough effect; inconclusive = small, poorly fitted or top-dose-only effect, or another doubt; inactive = no such curve, though single readings can be large; an effect the other way counts as inactive or inconclusive.
SMILES,Sm TGR block,Giardia FBPA inh,Cycloheximide cs,Shiga inhibitor,LmPK inhibitor,TbPYK inhibitor
Cc1ccc(S(=O)(=O)Cc2ccc(C(=O)N3CCC4(CC3)OCCO4)o2)cc1,22.4µM*,0.9%,-0.7,-11.4,4.0%,4.4%
O=C(CSc1nc2ccccc2c(=O)[nH]1)c1cccs1,0.4%,-3.1%,9.9,10.4,-6.3%,-12.7%
COc1cc(/C=C/c2ccc3cccc(O)c3n2)ccc1O,-2.9%,-8.7%,54.9*,67.5*,4.5%,2.2%
Cc1ccc(/C=N/NC(=O)c2ccco2)s1,0.0%,-0.1%,53.0*,71.1*,-16.5%,-27.3%
Cc1cccc(N/N=C/c2ccccc2O)c1,-25.3%,-9.6%,100.7*,98.1*,-4.8%,7.3%
Cc1ccccc1CNC(=O)c1ccc2nc(SCc3ccc(F)cc3)n(C)c2c1,-3.5%,·,·,·,·,1.0%
CCN(CC)C(=O)c1ccc(-c2cccs2)s1,3.2%,6.0%,55.7*,93.5*,-1.9%,-5.0%
CSc1ccc(/C=C/c2ccc3cccc(O)c3n2)cc1,6.7%,-16.9%,44.1*,115.3*,?,-14.7%
CCN(Cc1ccccc1)C(=O)c1nc(-c2cccc(F)c2)n2c1CCCCC2,-4.3%,·,·,·,·,-0.4%
Cc1ccc(N=Nc2c(O)n(CN3CCOCC3)c3ccccc23)cc1,-29.0%,-0.9%,62.9*,105.5*,-3.4%,-15.4%
Cc1cccc(N/N=C/c2c(O)[nH]c(=S)[nH]c2=O)c1,·,·,·,·,·,-10.7%
O=C(NCc1ccco1)C1CCN(S(=O)(=O)N2CCOCC2)CC1,50.1µM*,6.0%,-3.7,13.2,-4.6%,-14.1%
O=C(NCc1cccnc1)c1ccc(S(=O)(=O)Nc2ccccc2)cc1,2.4%,·,·,·,·,1.6%
CC(Sc1nnc2ccc3ccccc3n12)C(=O)Nc1ccc(Cl)cc1 (stereo not drawn),2.5%,·,·,·,·,3.7%
COc1ccc(C2SCC(=O)Nc3c2c(=O)[nH]n3C2CCCCCC2)cc1 (stereo not drawn),39.8µM*,-1.6%,-2.1,-15.9,-2.7%,-13.1%
CCOC(=O)c1nnn(C(CC)C(=O)Nc2ccc(F)cc2)c1C(=O)OCC (stereo not drawn),2.7%,·,·,·,·,-13.3%
CCn1c(C(=O)NC2CCC(C)CC2)cc2sccc21 (stereo not drawn),6.9%,-15.6%,37.6*,73.4*,0.1%,5.6%
O=C(CCc1ccccc1Cl)NC1CCCN(c2ccc(C(F)(F)F)cn2)C1 (stereo not drawn),4.9%,6.6%,5.7,-4.9,2.5%,0.0%
CN1/C(=C\C=Nc2ccc3ccccc3c2)C(C)(C)c2ccccc21,-20.3%,-5.3%,46.8*,53.1,3.8%,·
CCCc1nc2ccccc2n1CCOc1ccccc1,2.9%,2.6%,1.3,-16.1,1.4%,4.2%
CCCC(=O)Nc1cccc(OCc2cc(=O)n3cccc(C)c3n2)c1,3.7%,·,·,·,·,0.0%
c1ccc(-c2nc(-c3ccc(-c4ccon4)s3)no2)cc1,-0.5%,-0.3%,33.6*,61.3*,-7.1%,-3.9%
CCc1ccc(-c2cc3c(=O)n(CC(=O)NCCCN4CCN(C)CC4)ncn3n2)cc1,-10.7%,·,23.5*,35.8*,-1.0%,3.9%
COc1ccc(Cc2nc3ccc(C(=O)N4C[C@@H](C)O[C@@H](C)C4)cc3o2)cc1OC,-0.8%,·,43.7*,62.5*,0.2%,-5.1%
O=C(Nc1ccc(C(=O)N2CCCC(CO)C2)cc1)c1ccc(Br)o1 (stereo not drawn),·,·,·,·,·,-3.9%
SMILES,Sm TGR block,Giardia FBPA inh,Cycloheximide cs,Shiga inhibitor,LmPK inhibitor,TbPYK inhibitor
COc1ccccc1NC(=O)NCC(=O)Nc1ccc(F)c(F)c1,4.5%,-0.5%,8.5,14.6,-0.1%,-0.5%
CCCN(Cc1ccccc1)C(=O)Nc1ccc2c(c1)nnn2C,-3.4%,-19.0%,18.9*,40.0*,-1.4%,1.0%
CCOC(=O)Cc1csc(NC(=O)Nc2ccc(C)cc2)n1,2.8%,0.3%,26.6*,50.4*,-16.8%,0.8%
COc1ccc(Cl)cc1NC(=O)CN1C(=O)C(C)(C)c2cc(S(=O)(=O)N3CCCCC3)ccc21,0.8%,·,·,·,·,-3.5%
CCCc1[nH]nc2c1C(c1cc(OC)cc(OC)c1)C(C#N)=C(N)O2 (stereo not drawn),25.1µM*,-28.2%,7.5,-13.5,2.4%,-8.1%
COc1ccc(C/C(N)=N/OC(=O)c2ccc(Cl)cc2)cc1,-0.2%,6.9%,21.3*,55.2*,5.1%,2.0%
COc1ccc(CNC(=O)c2cnc3sc(N4CCCCCC4)nn3c2=O)cc1,-1.2%,·,·,·,·,5.5%
CCCc1cc(=O)[nH]c(Nc2cc(Cl)cc(Cl)c2)n1,11.1%,·,·,·,·,3.3%
O=C(CC(c1cccs1)N1Cc2ccccc2C1=O)Nc1ccccc1F (stereo not drawn),-0.2%,·,·,·,·,-0.2%
O=C(COC(=O)C1CC1)Nc1ccc2c(c1)OCO2,1.9%,-2.6%,35.6*,51.9,-15.5%,0.1%
Cc1ccc(NC(=O)c2oc3ccc(S(=O)(=O)N(C)C4CCCCC4)cc3c2C)cc1Cl,-0.3%,·,·,·,·,3.7%
CCS(=O)(=O)N1CCC(C(=O)NCc2ccco2)CC1,0.0%,2.0%,-2.8,-12.7,9.7%,0.6%
CCOc1ccc(N=C2NC(=O)S/C2=C\c2ccc(Cl)cc2)cc1,0.0%,9.1%,1.4,12.5,-1.6%,-2.0%
OC1CCCCC1,-14.1%,·,·,·,·,7.4%
O=C(CSc1nnc(Cc2ccccc2)n1-c1cccc(Cl)c1)NNC(=O)Cc1ccccc1,-1.4%,16.5%,5.0,-5.4,-3.1%,-9.9%
O=C(COC(=O)c1cc(S(=O)(=O)N2CCOCC2)ccc1F)NCc1ccco1,44.7µM*,·,-1.2,-6.4,-0.4%,-4.4%
Cc1cc(C(=O)CSc2nnc(-c3ccccc3)o2)c(C)n1CC1COc2ccccc2O1 (stereo not drawn),-12.2%,14.7%,9.4,38.8*,-1.2%,-6.4%
CCOc1ccc(C2SCC(=O)Nc3c2c(=O)[nH]n3C2CCCCCC2)cc1 (stereo not drawn),-25.9%,7.9%,-1.4,-2.7,-1.1%,-9.8%
CCOc1ccc(NC(=O)Nc2ccc3c(c2)nnn3C)cc1,1.8%,-3.4%,1.5,13.5,-0.5%,-2.1%
O=C(NCc1cccnc1)c1ccc(COc2ccccc2Br)cc1,2.2%,-0.5%,16.1,45.1,-0.3%,1.7%
CCOC(=O)Cc1csc(NC(=O)Cc2ccc(C)cc2)n1,-7.2%,3.5%,-0.6,10.8,5.5%,2.8%
O=C(c1ccccc1Cl)N1CCCC(c2nc3c(nnn3Cc3ccc(F)cc3F)c(=O)[nH]2)C1 (stereo not drawn),-2.8%,·,·,·,·,-5.6%
CSc1nc(NCc2ccco2)c2ccccc2n1,8.3%,-1.4%,-3.8,14.4,-4.5%,-3.2%
Cc1cccc(/C(N)=N/OC(=O)c2cccnc2)c1,45.7%,0.8%,33.2*,103.4*,22.4µM*,1.7%
O=C(CCSc1ccc(Cl)cc1)NC1CCCC1,1.1%,1.5%,-0.7,-2.2,-4.3%,-5.4%
O=C(Oc1ccc(Cl)c2ccccc12)N1CCCCC1,-7.7%,4.6%,32.1*,71.9*,-0.9%,-5.6%
Cc1nc(N)sc1-c1csc(Nc2ccccc2)n1,-12.9%,-22.7%,24.9*,51.6*,-4.6%,-5.4%
COc1ccc(/C=C/c2nc3ccccc3c(=O)o2)cc1,6.6%,-1.0%,-5.8,-4.2,-14.2%,-25.1%
